# Results: PubChem BioAssay (NCATS)
# Results filed as inconclusive are left out. Where a call stands in place of a potency, no number is given. Values without a mark were called inactive. Calls of active or inactive are those of the source. Calls follow the shape of the dose curve; as a rule, active = well fitted cell-killing curve with a large enough effect; inconclusive = small, poorly fitted or top-dose-only effect, or effect the other way; inactive = no such curve, though single readings can be large or run the other way.
# How the values were obtained:
# [1] = Quantitative High-Throughput drug screen in 47 multiple myeloma cell lines against the NCATS MIPE library collection: KMS28PE_JCRB cell viability assay (AID 1918983); also: nearly all actives have a fitted effect of over 35% in size
# In short: (§1)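 Readout: median RLU from CellTiter-Glo after 5 min at room temperature. Preceding step was 48 h drug treatment of 500 cells/well at 37 °C, 5% CO2, with DMSO-only and media-only control wells.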
# [2] = Quantitative High-Throughput drug screen in 47 multiple myeloma cell lines against the NCATS MIPE library collection: KMS34_JCRB cell viability assay (AID 1918985); also: nearly all actives have a fitted effect of over 40% in size
# In short: as §1
# [3] = Quantitative High-Throughput drug screen in 47 multiple myeloma cell lines against the NCATS MIPE library collection: OCIMY5_PLB cell viability assay (AID 1918988); also: nearly all actives have a fitted effect of over 65% in size
# In short: as §1
# [4] = Quantitative High-Throughput drug screen in 47 multiple myeloma cell lines against the NCATS MIPE library collection: SKMM1_PLB cell viability assay (AID 1919863); conditions: SKMM1 myeloma viability, CellTiter-Glo ATP, 48 h; viability: stronger effect = lower value; also: nearly all actives have a fitted effect of over 35% in size; as to viability: series mostly up to about 46 µM
# In short: as §1
# [5] = Quantitative High-Throughput drug screen in 47 multiple myeloma cell lines against the NCATS MIPE library collection: U266_ATCC cell viability assay (AID 1919864); also: nearly all actives have a fitted effect of over 35% in size
# In short: as §1
# [6] = Quantitative High-Throughput drug screen in 47 multiple myeloma cell lines against the NCATS MIPE library collection: OPM1_PLB cell viability assay (AID 1918989); also: nearly all actives have a fitted effect of over 40% in size
# In short: as §1
# [7] = Quantitative High-Throughput drug screen in 47 multiple myeloma cell lines against the NCATS MIPE library collection: XG6_PLB cell viability assay (AID 1919865); also: nearly all actives have a fitted effect of over 40% in size
# In short: as §1
# [8] = Quantitative High-Throughput drug screen in 47 multiple myeloma cell lines against the NCATS MIPE library collection: XG1_PLB cell viability assay (AID 1919866); also: nearly all actives have a fitted effect of over 35% in size
# In short: as §1
# [9] = Quantitative High-Throughput drug screen in 47 multiple myeloma cell lines against the NCATS MIPE library collection: L363_DSMZ cell viability assay (AID 1918984); also: nearly all actives have a fitted effect of over 40% in size
# In short: as §1
# [10] = Quantitative High-Throughput drug screen in 47 multiple myeloma cell lines against the NCATS MIPE library collection: OCIMY7_PLB cell viability assay (AID 1918987); also: nearly all actives have a fitted effect of over 65% in size
# In short: as §1
# Potency is read from the fitted curve at half-maximal effect.
smiles,measurement,setting,value
COc1cnc(NS(=O)(=O)c2ccc(N)cc2)nc1,Potency,[1],inactive
same,Potency,[2],inactive
same,Potency,[3],inactive
same,viability,[4],141%
same,Potency,[5],inactive
CCCCCCNC(=O)n1cc(F)c(=O)[nH]c1=O,Potency,[1],inactive
same,Potency,[2],8.33 µM (active)
same,Potency,[6],inactive
N[C@@H](C(=O)N[C@@H]1C(=O)N2C(C(=O)O)=C(Cl)CS[C@H]12)c1ccccc1,Potency,[1],inactive
same,Potency,[2],inactive
same,Potency,[6],inactive
same,viability,[4],123%
same,Potency,[7],inactive
CCCCS(=N)(=O)CCC(N)C(=O)O (configuration not stated),Potency,[1],inactive
same,Potency,[2],inactive
same,Potency,[5],inactive
same,Potency,[8],13.2 µM (active)
NC(=O)N1c2ccccc2CC(=O)c2ccccc21,Potency,[9],inactive
same,Potency,[2],inactive
same,Potency,[6],inactive
same,viability,[4],118%
same,Potency,[7],inactive
same,Potency,[8],inactive
CCn1cc(C(=O)O)c(=O)c2cc(F)c(N3CCNCC3)nc21,Potency,[9],inactive
same,Potency,[3],inactive
same,Potency,[6],inactive
same,viability,[4],102%
same,Potency,[7],inactive
same,Potency,[8],inactive
CC(C(=O)O)c1ccc2c(c1)CC(=O)c1ccccc1S2 (configuration not stated),Potency,[1],inactive
same,Potency,[6],inactive
Cc1noc(NS(=O)(=O)c2ccc(N)cc2)c1C,Potency,[1],inactive
same,Potency,[3],inactive
same,Potency,[6],inactive
same,Potency,[7],inactive
same,Potency,[8],inactive
CC(C)C1CCC(C(=O)N[C@H](Cc2ccccc2)C(=O)O)CC1 (some centres not stated),Potency,[2],inactive
same,Potency,[6],inactive
same,Potency,[7],inactive
same,Potency,[8],inactive
CC1=NN(c2ccccc2)C(=O)C1,Potency,[1],inactive
same,Potency,[6],inactive
same,Potency,[7],7.43 µM (active)
CC(C)NCC(O)c1ccc(NS(C)(=O)=O)cc1 (configuration not stated),Potency,[1],inactive
same,Potency,[6],inactive
same,viability,[4],159%
same,Potency,[7],inactive
CN(C)CCc1c[nH]c2ccc(CS(=O)(=O)N3CCCC3)cc12,Potency,[2],inactive
same,Potency,[3],inactive
same,Potency,[6],inactive
same,viability,[4],119%
same,Potency,[5],inactive
same,Potency,[8],20.9 µM (active)
C#CCN[C@@H]1CCc2ccccc21,Potency,[9],inactive
same,Potency,[2],inactive
same,Potency,[6],inactive
same,Potency,[5],inactive
same,Potency,[8],inactive
COC(=O)Nc1nc2ccc(S(=O)c3ccccc3)cc2[nH]1 (configuration not stated),Potency,[2],23.5 µM (active)
same,Potency,[3],16.6 µM (active)
same,Potency,[7],9.35 µM (active)
same,Potency,[8],8.33 µM (active)
CS(=O)(=O)c1ccc([C@@H](O)[C@@H](CO)NC(=O)C(Cl)Cl)cc1,Potency,[1],inactive
same,Potency,[5],inactive
same,Potency,[7],18.7 µM (active)
same,Potency,[8],18.7 µM (active)
Cn1nnc2c(C(N)=O)ncn2c1=O,Potency,[6],inactive
same,Potency,[7],inactive
same,Potency,[8],inactive
O=S(=O)(c1cccc2cnccc12)N1CCCNCC1,Potency,[1],18.7 µM (active)
same,viability,[4],125%
same,Potency,[5],inactive
same,Potency,[7],20.9 µM (active)
CNC1CCCN(c2c(F)cc3c(=O)c(C(=O)O)cn(C4CC4)c3c2OC)C1 (configuration not stated),Potency,[1],inactive
same,Potency,[6],5.9 µM (active)
same,viability,[4],118%
same,Potency,[7],inactive
same,Potency,[8],inactive
NCCCC(O)(P(=O)(O)O)P(=O)(O)O,Potency,[1],inactive
same,Potency,[6],inactive
same,viability,[4],137%
same,Potency,[8],inactive
CCOC(=O)c1ccc(C#Cc2ccc3c(c2)C(C)(C)CCS3)nc1,Potency,[9],inactive
same,Potency,[2],inactive
same,viability,[4],115%
O=C(O)CSCC(=O)NC1CCSC1=O (configuration not stated),Potency,[1],inactive
same,Potency,[6],inactive
same,viability,[4],130%
same,Potency,[7],inactive
same,Potency,[8],inactive
O=C(O)c1ccc(-n2nc(-c3ccccc3O)nc2-c2ccccc2O)cc1,Potency,[1],inactive
same,Potency,[6],23.5 µM (active)
same,Potency,[7],20.9 µM (active)
Cc1ncc([N+](=O)[O-])n1CCO,Potency,[1],inactive
same,Potency,[3],inactive
same,Potency,[6],inactive
same,Potency,[7],inactive
same,Potency,[8],inactive
Cc1oc(=O)oc1CN1CCN(c2cc3c(cc2F)c(=O)c(C(=O)O)c2n3C(C)S2)CC1 (configuration not stated),Potency,[6],inactive
same,Potency,[5],inactive
O[C@@H](CNC[C@H](O)[C@H]1CCc2cc(F)ccc2O1)[C@@H]1CCc2cc(F)ccc2O1,Potency,[9],16.6 µM (active)
same,Potency,[3],20.9 µM (active)
same,Potency,[6],26.4 µM (active)
same,Potency,[4],18.7 µM (active)
same,Potency,[5],26.4 µM (active)
same,Potency,[7],13.2 µM (active)
same,Potency,[8],20.9 µM (active)
CC1(C)[C@H](C(=O)O)N2C(=O)C[C@H]2S1(=O)=O,Potency,[9],inactive
same,Potency,[6],inactive
same,viability,[4],120%
same,Potency,[7],inactive
COc1c(N2CCNC(C)C2)c(F)cc2c(=O)c(C(=O)O)cn(C3CC3)c12 (configuration not stated),Potency,[1],inactive
same,Potency,[3],inactive
same,viability,[4],135%
same,Potency,[5],inactive
same,Potency,[7],inactive
same,Potency,[8],inactive
CC(C)OC(=O)OCOP(=O)(CO[C@H](C)Cn1cnc2c(N)ncnc21)OCOC(=O)OC(C)C,Potency,[3],3.72 µM (active)
same,Potency,[6],inactive
same,Potency,[5],16.6 µM (active)
N[C@@H](Cc1ccc(O)c(O)c1)C(=O)O,Potency,[4],26.4 µM (active)
same,Potency,[5],inactive
same,Potency,[7],inactive
same,Potency,[8],inactive
C[C@@H](CN1CC(=O)NC(=O)C1)N1CC(=O)NC(=O)C1,Potency,[9],2.96 µM (active)
same,Potency,[2],inactive
same,Potency,[10],2.35 µM (active)
same,Potency,[3],inactive
same,viability,[4],130%
same,Potency,[5],inactive
same,Potency,[8],14.8 µM (active)
O=c1cc(O)c(Cl)c[nH]1,Potency,[9],2.35 µM (active)
same,Potency,[2],inactive
same,Potency,[6],inactive
same,Potency,[5],5.9 µM (active)
same,Potency,[7],1.87 µM (active)
same,Potency,[8],3.72 µM (active)
Nc1nc(N)c2nc(CNc3ccc(C(=O)NC(CCC(=O)O)C(=O)O)cc3)cnc2n1 (configuration not stated),Potency,[1],inactive
same,Potency,[5],0.148 µM (active)
same,Potency,[8],0.0332 µM (active)
O=c1oc2c(O)c(O)cc3c(=O)oc4c(O)c(O)cc1c4c23,Potency,[1],inactive
same,Potency,[6],inactive
same,Potency,[5],inactive
same,Potency,[8],inactive
CC1=CC(=O)c2ccccc2C1=O,Potency,[3],16.6 µM (active)
same,Potency,[6],23.5 µM (active)
same,Potency,[4],16.6 µM (active)
same,Potency,[5],18.7 µM (active)
same,Potency,[7],14.8 µM (active)
same,Potency,[8],23.5 µM (active)
COc1cc([C@@H]2c3cc4c(cc3[C@H](O)[C@H]3COC(=O)[C@H]23)OCO4)cc(OC)c1OC,Potency,[9],inactive
same,Potency,[2],inactive
same,Potency,[6],inactive
same,viability,[4],65.8%
same,Potency,[5],inactive
same,Potency,[7],inactive
same,Potency,[8],inactive
CC[C@H](C)C(=O)O[C@H]1C[C@@H](C)C=C2C=C[C@H](C)[C@H](CC[C@@H]3C[C@@H](O)CC(=O)O3)[C@H]21,Potency,[9],inactive
same,Potency,[3],16.6 µM (active)
same,Potency,[6],11.8 µM (active)
C[C@@H]1C[C@H]2[C@@H]3CCC4=CC(=O)C=C[C@]4(C)[C@@]3(Cl)[C@@H](O)C[C@]2(C)[C@@]1(OC(=O)c1ccco1)C(=O)CCl,Potency,[3],16.6 µM (active)
same,Potency,[6],10.5 µM (active)
same,Potency,[5],9.35 µM (active)
same,Potency,[7],1.66 µM (active)
same,Potency,[8],3.72 µM (active)
CN(C)CCc1c[nH]c2ccc(C[C@H]3COC(=O)N3)cc12,Potency,[9],inactive
same,Potency,[2],inactive
same,Potency,[3],inactive
same,viability,[4],104%
same,Potency,[7],3.32 µM (active)
same,Potency,[8],inactive
CC1=C(C(=O)O)N2C(=O)[C@@H](NC(=O)C(N)c3ccccc3)[C@H]2SC1 (some centres not stated),Potency,[1],inactive
same,Potency,[6],inactive
same,viability,[4],130%
same,Potency,[7],inactive
CNS(=O)(=O)Cc1ccc2[nH]cc(CCN(C)C)c2c1,Potency,[2],inactive
same,Potency,[10],inactive
same,Potency,[3],inactive
same,Potency,[6],inactive
same,viability,[4],112%
same,Potency,[7],inactive
same,Potency,[8],inactive
